Data reported in the supplement of paper PMC11732987, “Enantioselective OTUD7B fragment discovery through chemoproteomics screening and high-throughput optimisation” (Communications Chemistry, 2025).

What was measured:
Experiment in all cases: log2 ratio of Biotin-Ahx-Ub-VS probe labelling (fragment/DMSO); higher = less target engagement (more negative = stronger competition), active = hit call of the paper (q ≤ 0.05, log2 ratio ≤ -1)
Conditions in all cases: compound concentration: 200 uM; treatment time: 3 h
USP9X = USP9X (UniProt Q93008)
Chain of USP9X (Q93008 whole entry, the tested form may be a part): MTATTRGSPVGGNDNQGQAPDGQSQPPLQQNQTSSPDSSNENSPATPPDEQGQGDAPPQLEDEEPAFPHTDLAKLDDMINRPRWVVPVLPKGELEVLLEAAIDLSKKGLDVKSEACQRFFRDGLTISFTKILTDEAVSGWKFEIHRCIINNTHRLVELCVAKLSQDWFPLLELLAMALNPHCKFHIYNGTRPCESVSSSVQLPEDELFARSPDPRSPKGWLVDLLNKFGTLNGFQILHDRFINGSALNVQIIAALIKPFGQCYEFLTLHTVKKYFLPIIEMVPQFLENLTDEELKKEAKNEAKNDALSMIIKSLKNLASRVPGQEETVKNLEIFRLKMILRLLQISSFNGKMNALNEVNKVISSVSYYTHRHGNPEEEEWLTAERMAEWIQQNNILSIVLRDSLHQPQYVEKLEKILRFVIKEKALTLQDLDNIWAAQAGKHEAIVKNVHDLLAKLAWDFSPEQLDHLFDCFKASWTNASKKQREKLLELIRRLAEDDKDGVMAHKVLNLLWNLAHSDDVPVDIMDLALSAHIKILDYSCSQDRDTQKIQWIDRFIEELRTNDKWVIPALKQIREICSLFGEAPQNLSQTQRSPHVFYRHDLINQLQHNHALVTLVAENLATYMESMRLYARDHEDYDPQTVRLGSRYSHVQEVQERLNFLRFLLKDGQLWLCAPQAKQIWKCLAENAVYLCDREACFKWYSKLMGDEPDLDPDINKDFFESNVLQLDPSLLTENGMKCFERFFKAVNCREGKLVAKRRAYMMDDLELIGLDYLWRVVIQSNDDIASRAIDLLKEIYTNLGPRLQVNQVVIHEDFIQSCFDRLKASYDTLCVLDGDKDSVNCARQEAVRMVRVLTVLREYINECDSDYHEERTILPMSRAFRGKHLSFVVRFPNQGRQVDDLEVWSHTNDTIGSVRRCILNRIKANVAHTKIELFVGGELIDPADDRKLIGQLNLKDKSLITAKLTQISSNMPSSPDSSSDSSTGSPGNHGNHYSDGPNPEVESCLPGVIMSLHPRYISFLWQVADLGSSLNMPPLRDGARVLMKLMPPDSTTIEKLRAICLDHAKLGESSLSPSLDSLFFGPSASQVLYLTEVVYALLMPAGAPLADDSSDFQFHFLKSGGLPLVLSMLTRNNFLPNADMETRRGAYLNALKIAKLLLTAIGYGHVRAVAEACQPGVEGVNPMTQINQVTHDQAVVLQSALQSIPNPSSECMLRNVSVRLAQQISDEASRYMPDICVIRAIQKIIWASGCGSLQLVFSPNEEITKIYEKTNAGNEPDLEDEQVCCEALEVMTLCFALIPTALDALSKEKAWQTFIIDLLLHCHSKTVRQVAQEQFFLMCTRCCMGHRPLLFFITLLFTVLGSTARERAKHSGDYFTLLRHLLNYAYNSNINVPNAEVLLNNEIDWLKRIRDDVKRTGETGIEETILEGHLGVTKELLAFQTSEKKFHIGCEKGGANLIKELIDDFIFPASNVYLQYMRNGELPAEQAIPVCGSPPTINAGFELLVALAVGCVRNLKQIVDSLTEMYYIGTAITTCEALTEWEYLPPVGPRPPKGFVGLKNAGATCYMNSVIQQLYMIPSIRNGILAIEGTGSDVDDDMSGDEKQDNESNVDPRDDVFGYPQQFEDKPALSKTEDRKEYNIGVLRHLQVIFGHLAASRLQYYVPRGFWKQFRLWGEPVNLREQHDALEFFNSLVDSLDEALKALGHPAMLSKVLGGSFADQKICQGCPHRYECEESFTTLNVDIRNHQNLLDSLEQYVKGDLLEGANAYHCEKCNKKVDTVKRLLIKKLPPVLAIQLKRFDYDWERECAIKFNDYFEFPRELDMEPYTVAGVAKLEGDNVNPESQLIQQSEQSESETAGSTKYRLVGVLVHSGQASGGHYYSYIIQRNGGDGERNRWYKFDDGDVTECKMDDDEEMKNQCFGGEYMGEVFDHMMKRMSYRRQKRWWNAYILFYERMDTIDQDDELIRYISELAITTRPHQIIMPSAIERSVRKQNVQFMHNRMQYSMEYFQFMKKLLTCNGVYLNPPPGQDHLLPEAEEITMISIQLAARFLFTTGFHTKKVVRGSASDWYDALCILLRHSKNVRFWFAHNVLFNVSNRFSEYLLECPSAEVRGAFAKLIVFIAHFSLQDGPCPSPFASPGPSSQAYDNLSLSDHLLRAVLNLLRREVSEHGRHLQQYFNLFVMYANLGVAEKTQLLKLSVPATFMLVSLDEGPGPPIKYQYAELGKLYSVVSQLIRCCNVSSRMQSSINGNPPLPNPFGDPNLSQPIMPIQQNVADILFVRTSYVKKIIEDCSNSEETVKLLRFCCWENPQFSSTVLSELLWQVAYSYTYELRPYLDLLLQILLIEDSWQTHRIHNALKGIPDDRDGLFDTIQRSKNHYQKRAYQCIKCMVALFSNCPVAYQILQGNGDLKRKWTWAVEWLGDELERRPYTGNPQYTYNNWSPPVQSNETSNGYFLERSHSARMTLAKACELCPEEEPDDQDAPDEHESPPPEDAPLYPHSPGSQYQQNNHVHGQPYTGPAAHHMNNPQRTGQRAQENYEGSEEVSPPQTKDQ
Summary of the method: (§1)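 Labelled DUBs from HEK293T lysate were NeutrAvidin-enriched, digested with LysC and trypsin, and run by diaPASEF LC-MS/MS. Before that, each 495 µg sample in Tris/CHAPS/IGEPAL buffer with protease inhibitors was treated in triplicate with fragment at 200 µM or vehicle for 3 h, then with Biotin-Ahx-Ub-VS at 0.5 µM final for 1 h. Values are average log2 ratios of fragment over vehicle by unpaired t-test, based on global-median-normalised Spectronaut label-free quantities from proteins with ≥2 unique peptides.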

UniProt O00487 = biological target: UniProt O00487
Chain of UniProt O00487 (O00487 whole entry): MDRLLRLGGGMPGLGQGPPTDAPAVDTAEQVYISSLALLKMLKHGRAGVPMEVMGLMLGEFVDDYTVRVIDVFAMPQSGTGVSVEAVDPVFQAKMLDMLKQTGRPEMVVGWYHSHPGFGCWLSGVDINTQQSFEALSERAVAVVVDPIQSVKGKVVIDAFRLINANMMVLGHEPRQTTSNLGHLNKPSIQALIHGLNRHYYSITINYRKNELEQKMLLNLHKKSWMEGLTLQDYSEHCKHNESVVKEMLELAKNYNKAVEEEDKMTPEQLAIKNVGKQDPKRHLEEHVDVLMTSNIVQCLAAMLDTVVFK
Summary of the method: as §1

UniProt O00507 = biological target: UniProt O00507
Summary of the method: as §1

UniProt P51784 = biological target: UniProt P51784
Chain of UniProt P51784 (P51784 whole entry): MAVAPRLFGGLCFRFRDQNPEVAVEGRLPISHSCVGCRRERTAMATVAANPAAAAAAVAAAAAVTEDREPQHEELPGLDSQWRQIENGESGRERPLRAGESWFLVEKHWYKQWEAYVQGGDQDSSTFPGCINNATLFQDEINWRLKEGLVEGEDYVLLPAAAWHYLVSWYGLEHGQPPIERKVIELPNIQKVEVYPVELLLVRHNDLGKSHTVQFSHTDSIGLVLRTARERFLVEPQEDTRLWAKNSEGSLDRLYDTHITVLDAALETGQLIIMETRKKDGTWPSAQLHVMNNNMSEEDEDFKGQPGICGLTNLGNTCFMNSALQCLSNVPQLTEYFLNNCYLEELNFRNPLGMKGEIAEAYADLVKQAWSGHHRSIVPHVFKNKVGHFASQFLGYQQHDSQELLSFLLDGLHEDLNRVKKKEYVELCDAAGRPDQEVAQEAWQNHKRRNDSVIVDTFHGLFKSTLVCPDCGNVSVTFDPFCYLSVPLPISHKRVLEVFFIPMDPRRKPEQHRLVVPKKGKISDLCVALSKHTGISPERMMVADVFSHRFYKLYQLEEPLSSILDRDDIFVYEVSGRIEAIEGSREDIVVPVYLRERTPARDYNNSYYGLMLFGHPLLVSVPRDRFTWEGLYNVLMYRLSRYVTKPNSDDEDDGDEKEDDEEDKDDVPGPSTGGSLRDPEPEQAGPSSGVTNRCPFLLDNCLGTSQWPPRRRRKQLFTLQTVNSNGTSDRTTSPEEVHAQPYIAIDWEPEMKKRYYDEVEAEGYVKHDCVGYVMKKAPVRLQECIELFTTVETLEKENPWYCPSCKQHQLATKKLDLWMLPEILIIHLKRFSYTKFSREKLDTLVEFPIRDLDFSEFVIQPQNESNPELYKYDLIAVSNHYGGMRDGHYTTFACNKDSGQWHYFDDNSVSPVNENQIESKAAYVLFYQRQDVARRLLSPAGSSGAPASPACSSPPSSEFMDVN
Summary of the method: as §1

UniProt Q5T2D3 = biological target: T1, UniProt Q5T2D3
T1 sequence (whole entry): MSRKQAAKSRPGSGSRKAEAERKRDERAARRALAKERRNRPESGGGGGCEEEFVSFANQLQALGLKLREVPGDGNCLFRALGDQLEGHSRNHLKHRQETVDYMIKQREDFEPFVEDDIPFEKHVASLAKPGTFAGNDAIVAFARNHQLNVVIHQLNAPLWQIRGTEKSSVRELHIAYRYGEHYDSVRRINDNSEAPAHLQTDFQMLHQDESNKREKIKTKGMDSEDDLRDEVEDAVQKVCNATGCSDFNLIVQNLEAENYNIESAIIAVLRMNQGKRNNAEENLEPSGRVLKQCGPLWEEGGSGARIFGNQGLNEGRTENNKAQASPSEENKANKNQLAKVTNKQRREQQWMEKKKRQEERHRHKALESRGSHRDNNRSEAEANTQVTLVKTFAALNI
Summary of the method: as §1

UniProt Q8TE49 = biological target: T2, UniProt Q8TE49
T2 sequence (whole entry): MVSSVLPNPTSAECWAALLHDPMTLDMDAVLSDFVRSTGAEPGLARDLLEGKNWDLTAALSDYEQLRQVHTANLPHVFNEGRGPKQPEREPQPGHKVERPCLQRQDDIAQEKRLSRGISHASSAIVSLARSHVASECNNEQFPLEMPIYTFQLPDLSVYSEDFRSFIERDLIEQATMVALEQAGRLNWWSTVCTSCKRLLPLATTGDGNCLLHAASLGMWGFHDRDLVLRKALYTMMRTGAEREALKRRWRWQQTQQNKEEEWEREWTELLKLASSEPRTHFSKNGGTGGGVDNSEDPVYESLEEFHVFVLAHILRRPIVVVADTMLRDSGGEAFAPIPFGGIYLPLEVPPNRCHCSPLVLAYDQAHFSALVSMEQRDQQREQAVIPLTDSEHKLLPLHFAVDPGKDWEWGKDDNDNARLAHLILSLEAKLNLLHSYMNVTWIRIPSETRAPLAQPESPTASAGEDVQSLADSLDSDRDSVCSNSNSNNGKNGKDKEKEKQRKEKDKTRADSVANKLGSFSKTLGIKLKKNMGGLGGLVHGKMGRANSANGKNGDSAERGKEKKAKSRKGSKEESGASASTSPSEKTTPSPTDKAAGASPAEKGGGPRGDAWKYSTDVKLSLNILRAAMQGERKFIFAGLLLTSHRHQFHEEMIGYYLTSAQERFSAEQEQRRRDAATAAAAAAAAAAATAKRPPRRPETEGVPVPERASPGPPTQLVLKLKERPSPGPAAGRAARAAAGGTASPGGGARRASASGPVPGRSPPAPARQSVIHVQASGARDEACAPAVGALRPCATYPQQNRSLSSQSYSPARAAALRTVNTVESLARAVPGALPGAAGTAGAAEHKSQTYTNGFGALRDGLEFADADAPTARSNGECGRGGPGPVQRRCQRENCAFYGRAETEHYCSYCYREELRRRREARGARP
Summary of the method: as §1

UniProt Q9P2H5 = biological target: T3, UniProt Q9P2H5
T3 sequence (whole entry): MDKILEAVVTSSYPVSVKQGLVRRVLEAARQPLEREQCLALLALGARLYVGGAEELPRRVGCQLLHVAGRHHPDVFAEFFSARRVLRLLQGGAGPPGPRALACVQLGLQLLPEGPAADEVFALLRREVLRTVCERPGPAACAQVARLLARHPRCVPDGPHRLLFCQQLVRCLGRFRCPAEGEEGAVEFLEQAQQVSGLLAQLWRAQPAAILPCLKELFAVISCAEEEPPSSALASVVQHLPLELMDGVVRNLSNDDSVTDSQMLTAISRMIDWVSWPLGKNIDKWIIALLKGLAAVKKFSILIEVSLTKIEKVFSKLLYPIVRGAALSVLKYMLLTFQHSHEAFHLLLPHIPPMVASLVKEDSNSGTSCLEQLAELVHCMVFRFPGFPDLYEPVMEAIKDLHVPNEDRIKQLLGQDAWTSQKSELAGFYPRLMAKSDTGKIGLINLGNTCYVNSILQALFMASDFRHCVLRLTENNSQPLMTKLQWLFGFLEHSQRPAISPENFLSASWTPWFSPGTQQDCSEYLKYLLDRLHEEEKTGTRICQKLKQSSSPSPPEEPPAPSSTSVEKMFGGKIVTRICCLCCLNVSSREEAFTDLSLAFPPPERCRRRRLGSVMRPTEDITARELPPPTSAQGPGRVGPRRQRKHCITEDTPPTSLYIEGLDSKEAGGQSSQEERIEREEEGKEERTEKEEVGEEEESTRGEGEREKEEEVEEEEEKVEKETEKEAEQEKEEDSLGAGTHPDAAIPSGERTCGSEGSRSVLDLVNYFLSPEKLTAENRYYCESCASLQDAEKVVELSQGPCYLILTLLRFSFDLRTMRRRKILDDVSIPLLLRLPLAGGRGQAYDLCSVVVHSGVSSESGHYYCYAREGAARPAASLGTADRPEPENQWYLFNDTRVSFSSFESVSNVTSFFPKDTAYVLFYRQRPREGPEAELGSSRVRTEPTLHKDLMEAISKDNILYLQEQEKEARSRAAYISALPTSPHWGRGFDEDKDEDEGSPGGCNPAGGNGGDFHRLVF
Summary of the method: as §1

UniProt Q9UGI0 = biological target: T4, UniProt Q9UGI0
T4 sequence (whole entry): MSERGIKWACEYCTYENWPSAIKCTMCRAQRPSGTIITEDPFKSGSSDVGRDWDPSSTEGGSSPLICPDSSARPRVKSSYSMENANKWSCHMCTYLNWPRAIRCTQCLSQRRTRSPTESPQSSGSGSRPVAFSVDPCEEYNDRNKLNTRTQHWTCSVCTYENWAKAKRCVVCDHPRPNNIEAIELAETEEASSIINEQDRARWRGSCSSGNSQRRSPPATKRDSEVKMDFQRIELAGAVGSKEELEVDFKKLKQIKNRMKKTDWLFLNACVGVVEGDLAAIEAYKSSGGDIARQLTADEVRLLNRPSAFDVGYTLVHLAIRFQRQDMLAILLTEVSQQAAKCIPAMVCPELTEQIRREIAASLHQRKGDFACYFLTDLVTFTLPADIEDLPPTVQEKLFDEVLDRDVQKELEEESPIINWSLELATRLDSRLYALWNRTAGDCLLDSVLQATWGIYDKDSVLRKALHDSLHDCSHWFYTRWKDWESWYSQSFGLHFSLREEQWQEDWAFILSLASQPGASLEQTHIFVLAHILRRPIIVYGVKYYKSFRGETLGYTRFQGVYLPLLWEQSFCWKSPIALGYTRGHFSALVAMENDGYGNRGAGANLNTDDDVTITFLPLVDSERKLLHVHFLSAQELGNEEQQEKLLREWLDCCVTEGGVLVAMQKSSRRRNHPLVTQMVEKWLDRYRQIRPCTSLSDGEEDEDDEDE
Summary of the method: as §1

YOD1 = biological target: T5, YOD1 (UniProt Q5VVQ6)
T5 sequence (whole entry): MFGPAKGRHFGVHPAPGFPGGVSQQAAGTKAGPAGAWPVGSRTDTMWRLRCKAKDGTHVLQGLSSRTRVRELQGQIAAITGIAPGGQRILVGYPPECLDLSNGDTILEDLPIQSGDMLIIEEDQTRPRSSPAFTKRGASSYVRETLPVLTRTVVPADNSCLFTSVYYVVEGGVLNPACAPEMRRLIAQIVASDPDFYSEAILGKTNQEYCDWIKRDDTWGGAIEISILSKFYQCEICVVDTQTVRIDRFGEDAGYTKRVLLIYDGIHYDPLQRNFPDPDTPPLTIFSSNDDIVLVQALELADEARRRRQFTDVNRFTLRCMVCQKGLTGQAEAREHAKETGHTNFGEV
Summary of the method: as §1

Measured: log2 ratio of Biotin-Ahx-Ub-VS probe labelling

Cl.O=C(CCl)NCc1ccnc(Oc2ccccc2F)c1
inactive: USP9X -0.17 | UniProt O00487 0.13 | UniProt O00507 -0.125 | UniProt P51784 0.0358 | UniProt Q5T2D3 -0.167 | UniProt Q8TE49 -0.406 | UniProt Q9P2H5 -0.188 | UniProt Q9UGI0 -0.246 | YOD1 -0.103
